PubChem BioAssay AID628 (Vanderbilt High Throughput Screening Facility, 2007)
The whole screen tested about 64,000 compounds, of which about 2,200 (3.4%) were called active.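 The calls were made as follows: active = calcium fluorescence response, raw or row-and-column corrected B-score, differing from the plate sample mean either way at a set confidence level, mostly lower; inactive = the rest.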 Shown is part of a subset that was picked to be rich in actives.

target: Muscarinic acetylcholine receptor M1 (Rattus norvegicus) (UniProt P08482); experiment: blocks the rat M1 muscarinic receptor response to acetylcholine (AID 628); settings: CHO-M1 cells, Fluo-4 calcium, ACh EC80 antagonist mode; at 10 µM; active compounds read low
Sequence (P08482 whole entry, looked up): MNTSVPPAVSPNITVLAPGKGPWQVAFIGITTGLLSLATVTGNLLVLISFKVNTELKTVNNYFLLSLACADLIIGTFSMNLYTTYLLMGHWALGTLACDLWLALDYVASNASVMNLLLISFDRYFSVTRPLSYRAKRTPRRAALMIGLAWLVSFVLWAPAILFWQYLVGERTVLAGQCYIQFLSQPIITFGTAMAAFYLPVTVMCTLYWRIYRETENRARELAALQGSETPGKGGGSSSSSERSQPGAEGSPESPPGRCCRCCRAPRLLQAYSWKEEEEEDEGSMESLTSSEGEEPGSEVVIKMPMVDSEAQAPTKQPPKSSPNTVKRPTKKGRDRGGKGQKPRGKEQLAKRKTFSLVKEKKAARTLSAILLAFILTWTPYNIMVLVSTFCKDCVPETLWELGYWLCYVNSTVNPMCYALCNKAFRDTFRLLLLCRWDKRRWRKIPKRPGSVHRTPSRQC

B-score, inactive:
CCC1C(C#N)=C(SC)NC2=C1C(=O)CC(C)(C)C2 (stereo unspecified) -0.0322
O=C(CCS(=O)(=O)c1ccccc1)Nc1nc2c(s1)CCCC2 1.02
CCn1c(SCC(=O)Nc2ccccc2F)nc2c(c1=O)SC(C)C2 (stereo unspecified) -0.377
COc1ccc(-c2nc3n(c2Br)CCC3)cc1 0.807
COc1cc(C(=O)Nc2oc(-c3ccccc3)c(-c3ccccc3)c2C#N)cc(OC)c1OC -0.934
FC(F)(F)c1cccc(Nc2ncnc3ccccc23)c1 0.376
CN(C)CCCn1c(N)c(C#N)c2nc(C#N)c(C#N)nc21 -0.181
COCCCNC(=O)Cn1cc(C(=O)C2CC2)c2ccccc21 1.18
CSCCC(Nc1nc2ccccc2s1)C(=O)O (stereo unspecified) 0.99
CCCCCn1c(SCCC(C)C)nc2c1c(=O)[nH]c(=O)n2C -0.348
O=S(=O)(c1ccc2ccccc2c1)N1CCN(S(=O)(=O)N2CCOCC2)CC1 1.15
O=C(NCCC1=CCCCC1)C1CCN(Cc2cnn(-c3ccccc3)c2-n2cccc2)CC1 -1.39
O=S1(=O)CC(NCc2ccccc2)C(Nc2ccc(Cl)cc2)C1 (stereo unspecified) -0.75
COc1ccccc1Cc1nc(-c2ccc(C)cc2)no1 0.115
c1ccc(-n2ncc(-c3nn[nH]n3)n2)cc1 2.54
Cn1c(=O)[nH]c(=O)c2c1nc(CN1CCN(c3ccccc3F)CC1)n2CCc1ccccc1 -0.0585
Cc1cc(NC(=O)COn2nnc3ccccc32)no1 -0.00408
O=C(Nc1cccc(F)c1)c1ccc(S(=O)(=O)N2CCCC2)cc1 -0.622
CCN1CCCC1CNC(=O)c1cc2c(=O)n(C)c3ccccc3c2n1C (stereo unspecified) -1.39
CCCOc1ccc2c3c(c(=O)oc2c1OCCC)CCC3 -0.182
COc1ccc(-c2c(C)nn3c(N4CCC(C(=O)N5CCCCC5)CC4)cc(C)nc23)cc1OC -0.265
CCOC(=O)c1c(C)n(C)c2ccc(OC)c(NC(=O)CN3CCC4(CC3)OCCO4)c12 -0.00466
COc1ccc(C(=O)NCCc2ccc(S(N)(=O)=O)cc2)cc1OC -0.216
COc1ccc(-n2nnnc2SCC(=O)c2ccc(OC)c(OC)c2)cc1 -0.785
CCCc1[nH]nc2c1C(c1ccc(OC)c(Cn3nc(C)c(Br)c3C)c1)C(C#N)=C(N)O2 (stereo unspecified) -0.527
COc1cc(C2C(C#N)=C(C)NC3=C2C(=O)CC(C)(C)C3)ccc1O (stereo unspecified) 0.109
CC(C)c1nnc(NC(=O)C2CCCN2S(=O)(=O)c2ccc(Cl)cc2)s1 (stereo unspecified) 0.566
COCCNCCOCCOc1cccc(OC)c1 0.826
CC[C@]1(O)C[C@@H]2CN(CCc3c([nH]c4ccccc34)[C@@](C(=O)OC)(c3cc4c(cc3OC)N(C)[C@H]3[C@@](O)(C(=O)OC)[C@H](OC(C)=O)[C@]5(CC)C=CCN6CC[C@]43[C@@H]65)C2)C1 -0.431
CCOC(=O)CCc1c(C)c(C#N)c2[nH]c3ccccc3n2c1=O -0.0991
Cc1ccc(S(=O)(=O)N2CCC(C(=O)N[C@@H](C)C(=O)NCc3ccccc3)CC2)cc1 0.328
COc1ccc2oc(=O)c(C(=O)N3CCN(c4ccccc4F)CC3)cc2c1 0.203
Nc1ccc(-n2nncc2-c2ccco2)cc1 0.0134
Cc1c(C(=O)OCC(=O)N(CCC#N)c2ccccc2)oc2c1ccc1ccccc12 0.252
CCc1ccccc1N(CC(=O)NCCSCc1ccco1)S(C)(=O)=O 0.00624
Cc1cc(NC(=O)CCC2COc3ccccc3O2)no1 (stereo unspecified) -0.711
Cc1ccc(C)c(N(CC(=O)NCc2ccco2)C(=O)CCC(=O)Nc2ccccn2)c1 0.211
CCC1=C(C(=O)OC)C(c2cc(OC)ccc2OC)C(C#N)=C(N)O1 (stereo unspecified) 0.513
Cc1ccc(S(=O)(=O)C(C#N)c2nc3ccccc3nc2N2CCCC2)cc1C (stereo unspecified) 0.0971
CCOC(=O)C(CC)Sc1ncnc2c1nnn2-c1ccc(F)cc1 (stereo unspecified) 0.284
COC(=O)Cc1cc(=O)n(-c2nc3ccccc3s2)[nH]1 0.181
O=C(NCc1ccc(Cl)cc1)c1cc2c(nc3sccn32)s1 -0.593
COC(=O)COc1ccc2oc(=O)cc(C)c2c1 0.286
CCOC(=O)N1CCC(NC(=O)c2ccc3nc(N4CCOCC4)sc3c2)CC1 0.0825
CCc1ccc2oc(=O)cc(CN3CCCCC3C)c2c1 (stereo unspecified) -0.803
O=C(Oc1cccnc1)c1cc2ccccc2oc1=O -1.49
N#CNC1=NCN(CCc2ccccc2)CN1 -0.391
N#Cc1c2c(c(-c3ccccc3)[nH]c1=O)CCCC2 -0.0345
Cc1nc2sc(C(c3ccco3)N3CCC4(CC3)OCCO4)c(O)n2n1 (stereo unspecified) 0.231
COC(=O)C(NC(C)=O)(Nc1nc2c(s1)CCCC2)C(F)(F)F (stereo unspecified) 0.181
c1ccc2[nH]c(-c3nc4ccccc4[nH]3)nc2c1 0.625
CCOC(=O)Cc1csc(NC(=O)CSc2nc(C)cc(=O)[nH]2)n1 -0.287
CCOC(=O)CSc1nnc(NC(=O)c2cccc(S(=O)(=O)N3CCCCC3)c2)s1 -1.2
COc1ccc(Cl)cc1NC(=O)c1oc(C)nc1C -0.215
CCCC(=O)Nc1ccccc1N1CCN(C(=O)c2ccccc2)CC1 0.0711
CC12CCC(C(=O)N(CCC#N)CCC#N)(CC1=O)C2(C)C (stereo unspecified) 0.00852
OC(COc1cccc2ccccc12)CN1CCN(c2ccccn2)CC1 (stereo unspecified) -0.255
COc1ccc(CCNc2ncnc3nc[nH]c23)cc1OC -0.37
COc1ccc(N2C(=O)c3cccc4cccc(c34)C2=O)nn1 0.203
CS(=O)(=O)N(CC(=O)N1CCOCC1)c1ccc2c3c(cccc13)CC2 0.0978
Cc1cc(=O)n2nc(N3CCCC(C(=O)N4CCN(C)CC4)C3)sc2n1 (stereo unspecified) -0.192
CCc1c(C)sc(NC(=O)c2ccc(Br)o2)c1C(=O)OC -0.053
Cn1nnnc1SCC(=O)N1CCN(C(c2ccccc2)c2ccccc2)CC1 -2.4
CCCC(=O)Nc1ccc(Cl)c(NC(=O)c2ccc(Br)o2)c1 0.768
COc1ccc(N2CCN(CCNC(=O)CCN3C(=O)COc4ccccc43)CC2)cc1 1.04
CCC(=O)Nc1ccc2c(c1)nc(CCN1CCN(C)CC1)n2C 0.254
Cc1ccc(C(=O)NC2CC(C)(C)NC(C)(C)C2)c(C)c1 0.35
CN(C)CCNC(=O)C(C(=O)c1ccccc1)n1ccccc1=O (stereo unspecified) 0.0113
CNC(=O)CN1C(=O)c2ccccc2S1(=O)=O 0.00139
CCCCCC(=O)Nc1ccc2oc(-c3ccncc3)nc2c1 0.442
COc1cc(OC)c(C(=O)NC2CCCCCC2)cc1OC -1.64
C=CCn1c(=N)n(CC(O)COc2ccc(OC)cc2)c2ccccc21 (stereo unspecified) 0.0139
Cc1ccc2cc3cc(C(=O)N4CCCCCC4)oc3nc2c1 -0.434
CCOC(=O)N1CCC(NC(=O)c2cnn3ccccc23)CC1 0.733
CCN1C(=O)/C(=C\N2CCN(c3cccc(Cl)c3)CC2)SC1=S 0.609
COc1ccc(CCNC(=O)CCn2c(=O)oc3ccccc32)cc1OC 0.0532

B-score, active:
Cc1ccsc1-c1nc(CSCC(=O)NCCN2CCCC2)c(C)o1 -4.42
CCCCN(C)C(=O)c1ccc2c(c1)N(CC)C(=O)c1ccccc1S2(=O)=O -2.44
O=S(=O)(CCc1nc2ccccc2o1)c1ccc(Cl)cc1 -2.24
O=C(c1ccc(-n2cnnn2)cc1)N1CCN(C(c2ccccc2)c2ccccc2)CC1 -10.9
Cc1cccn2c(=O)c3cc(C#N)c(=NC(=O)c4cccnc4)n(CC4CCCO4)c3nc12 (stereo unspecified) -1.9
COc1cccc2sc(Nc3nc(C)c(C(C)=O)s3)nc12 -5.09
O=C1NC(Nc2nc3ccccc3s2)(C(F)(F)F)C(=O)N1C1CCCCC1 (stereo unspecified) -3.66
O=S(=O)(c1ccc(OCC(O)CN2CCN(c3ccccc3Cl)CC2)cc1)N1CCOCC1 (stereo unspecified) -1.73
CCOC(=O)N1CCN(S(=O)(=O)c2cc(Br)cc3c2N(C(=O)C2CC2)CC3)CC1 -2.88
Fc1ccccc1C(c1nnnn1Cc1ccc2c(c1)OCO2)N1CCN(Cc2ccccc2)CC1 (stereo unspecified) 0.889
COCCN(C(=O)CCC(=O)Nc1ccccn1)C(C(=O)NCCC(C)C)c1ccc(OC)cc1 (stereo unspecified) -2.46
CC(C[N+](C)(C)C)OC(N)=O (stereo unspecified) -15
CCOc1ccc(C2C(C(=O)NC)=C(C)Nc3nc4ccccc4n32)cc1OC (stereo unspecified) -3.24
Cc1cc(C)n(-c2nc(SCC(=O)N3CCCC3)c3c4c(sc3n2)CCCC4)n1 -2.83
O=C(C(NS(=O)(=O)c1cccc2nsnc12)c1ccccc1)N1CCN(c2ccccn2)CC1 (stereo unspecified) -4.43
CCCCN(CCCC)C(=O)CCS(=O)(=O)c1ccc2c(c1)n(C)c(=O)c(=O)n2C -3.55
CC1=Nn2c(nnc2-c2ccccc2)SC1 -3.94
CCC/C(O)=C1\C(=O)CC(C)(C)CC1=Nc1ccccc1OC -1.93
CCOC(=O)N1CCN(CC(=O)Nc2cc(C)nn2-c2nc3ccccc3s2)CC1 -2.41
Cc1cccc(N2CCN(Cc3c(C)n(C)n(-c4ccccc4)c3=O)CC2)c1C -9.51
